Each structure is given as a SMILES string.

The experiment concerns the target T1, Methionyl-tRNA synthetase, putative (Leishmania donovani (strain BPK282A1)) (UniProt E9BF75).
T1 sequence (whole entry): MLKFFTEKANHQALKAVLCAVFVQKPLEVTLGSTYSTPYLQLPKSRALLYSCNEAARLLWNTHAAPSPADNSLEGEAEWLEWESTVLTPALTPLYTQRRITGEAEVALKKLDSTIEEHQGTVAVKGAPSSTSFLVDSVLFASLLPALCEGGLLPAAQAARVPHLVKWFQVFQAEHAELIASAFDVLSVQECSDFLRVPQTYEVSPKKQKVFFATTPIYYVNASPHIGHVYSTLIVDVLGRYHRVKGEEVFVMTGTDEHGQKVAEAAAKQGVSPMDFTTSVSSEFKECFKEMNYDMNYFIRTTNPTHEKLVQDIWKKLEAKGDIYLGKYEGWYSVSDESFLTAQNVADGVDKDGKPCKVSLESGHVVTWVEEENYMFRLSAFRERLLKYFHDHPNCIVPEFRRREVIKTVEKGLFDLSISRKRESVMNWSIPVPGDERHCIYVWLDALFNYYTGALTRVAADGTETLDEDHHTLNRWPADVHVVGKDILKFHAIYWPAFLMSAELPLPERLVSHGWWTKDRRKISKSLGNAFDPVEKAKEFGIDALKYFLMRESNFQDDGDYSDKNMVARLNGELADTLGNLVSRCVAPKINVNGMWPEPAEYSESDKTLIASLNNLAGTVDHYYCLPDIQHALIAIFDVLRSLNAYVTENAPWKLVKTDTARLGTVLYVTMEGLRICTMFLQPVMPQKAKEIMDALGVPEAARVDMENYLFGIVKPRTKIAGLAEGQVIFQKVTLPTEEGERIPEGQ
Kind of experiment: Leishmania donovani Methionine tRNA synthetase (LdMetRS):v7. Dose response assay. Type of experiment: functional. Also noted: conc 80 nM, time 150 minutes.

Turning to `NS(=O)(=O)c1cccnc1NC1CCCCC1`, the PXC50 (MAX_EFFECT 6.986027944) is less than 4.
For the molecule `NS(=O)(=O)c1cccnc1Nc1cc(O)ccn1`, where the note is “MAX_EFFECT 7.407407407”, the PXC50 was less than 4.
For the setting “MAX_EFFECT 7.777777778”, `CCn1c(NC(=O)Nc2ccccc2C)nc2ccccc21` had a PXC50 of less than 4.
Same read-out and setting: to `COc1ccc(OC)c(NC(=O)N2CCOc3ccc(C)cc32)c1` belongs less than 4.
`COc1ccccc1CNC(=O)Nc1ccccc1OC` gave a PXC50 (MAX_EFFECT 9.158878505) of less than 4.
With `CN(C)c1nc(NCCO)c2cnn(C)c2n1`, the PXC50 (MAX_EFFECT 10.24667932) was less than 4.
Turning to `Cn1ncc2c(NCCO)nc(N3CCCCC3)nc21`, the PXC50 (MAX_EFFECT 10.78998073) was less than 4.
For `FC(F)(F)CCNCc1cc(Cl)cc(Cl)c1`, the PXC50 (MAX_EFFECT 11.28107075) is less than 2.7.
Under “MAX_EFFECT 15.09433962”, `OCCCNc1nccc(Nc2ccc(F)c(F)c2)n1` came in with a PXC50 of less than 4.
`COc1ccccc1NC(=O)Nc1cccc(N)c1`: where the note is “MAX_EFFECT 17.00934579”, the PXC50 was less than 4.
Molecule `COc1ccccc1NC(=O)Nc1nn(C)c2cccc(OC)c12` gave a PXC50 (MAX_EFFECT 17.77777778) of less than 4.
Where the note is “MAX_EFFECT 18.9292543”, `Clc1cc(Cl)cc(NC2COC2)c1` came in with a PXC50 of less than 2.7.
Consider `Cc1cnn(C)c1CNCc1cc(Cl)cc(Cl)c1`, for which, under “MAX_EFFECT 20.07648184”, the PXC50 is less than 2.7.
For `Clc1cc(Cl)cc(CNCc2c[nH]cn2)c1`, where the note is “MAX_EFFECT 24.66539197”, the PXC50 is less than 2.7.
Take `COc1ccccc1NC(=O)NCC1CCCCC1`: where the note is “MAX_EFFECT 34.20560748”, the PXC50 was less than 4.
For `Clc1cc(Cl)cc(CNCc2ccncc2)c1`, the PXC50 (MAX_EFFECT 36.1376673) was less than 2.7.
For the molecule `CC(NCc1cc(Cl)cc(Cl)c1)C1CCCN(C(=O)OC(C)(C)C)C1` (stereo unspecified), where the note is “MAX_EFFECT 36.52007648”, the PXC50 was less than 2.7.
`CCNc1nc(C#N)nc(Nc2ccccc2)n1`: the PXC50 (MAX_EFFECT 38.88888889) is less than 4.
In turn, `Clc1cc(Cl)cc(CNCc2ccccn2)c1` returned a PXC50 (MAX_EFFECT 45.69789675) of less than 2.7.
Take `C[C@@H](CO)Nc1ccnc(Nc2cccc(F)c2)n1`: the PXC50 (MAX_EFFECT 30.05780347) is less than 4.
As to `Clc1cc(Cl)cc(NCc2ccc3[nH]ncc3c2)c1`, the PXC50 (MAX_EFFECT 28.48948375) was less than 2.7.
`Cn1ncc2c(NCCO)nc(Nc3cccc(F)c3)nc21` yielded a PXC50 (BOTTOM 8.925751042, HILLSLOPE 1.252459196, MAX_EFFECT 66.66666667, TOP 81.92338456) of 4.47.
`C[C@@H](CO)Nc1nccc(Nc2ccc(F)c(F)c2)n1` had a PXC50 (MAX_EFFECT 2.697495183) of less than 4.
`Cc1cccc(Nc2ncccc2S(N)(=O)=O)c1`: the PXC50 (MAX_EFFECT 4.448742747) was less than 4.
The molecule `NS(=O)(=O)c1cccnc1Nc1ccc(F)c(F)c1` registered a PXC50 (MAX_EFFECT -0.759013283) of less than 4.
Consider `C[C@@H](CO)Nc1nc(Nc2ccc(F)c(F)c2)nc2c1cnn2C`, for which, for the setting “BOTTOM 0.900407202, HILLSLOPE 1.012545194, MAX_EFFECT 78.11320755, TOP 96.15766895”, the PXC50 is 4.67.
The molecule `Clc1cc(Cl)cc(CNCc2ncc[nH]2)c1` registered a PXC50 (MAX_EFFECT 20.45889101) of less than 2.7.
Molecule `Cn1ncc2c(NCCO)nc(NCCn3cccn3)nc21` gave a PXC50 (MAX_EFFECT 36.99421965) of less than 4.
Under “MAX_EFFECT 8.518518519”, `NS(=O)(=O)c1cccnc1Nc1cncnc1` had a PXC50 of less than 4.
`Clc1cc(Cl)cc(CNC2COC2)c1` showed a PXC50 (MAX_EFFECT 15.10516252) of less than 2.7.
Under “MAX_EFFECT 18.13084112”, `CN1CCn2cc/c(=N\c3ccc(F)c(F)c3)nc21` yielded a PXC50 of less than 4.
Turning to `Cn1ncc2c(NCCO)nc(Nc3ccc(F)cc3)nc21`, under “BOTTOM 3.895127381, HILLSLOPE 1.044427324, MAX_EFFECT 67.40740741, TOP 80.2965153”, the PXC50 was found to be 4.65.
Molecule `Cn1ncc2c(NCCO)nc(NCC3CCCO3)nc21` (stereo unspecified) came in with a PXC50 (MAX_EFFECT 7.969639469) of less than 4.
As for `COc1ccncc1NC(=O)N1CCCc2ccccc21`, the PXC50 (MAX_EFFECT 36.98113208) was less than 4.
Under “BOTTOM 7.303470977, HILLSLOPE 1.421171765, MAX_EFFECT 85.85086042, TOP 90.87319761”, `Clc1cc(Cl)cc(CNCc2ccc3[nH]ccc3c2)c1` registered a PXC50 of 4.04.
As to `Cn1ncc2c(NCCO)nc(NC3CCOCC3)nc21`, the PXC50 (MAX_EFFECT 17.34104046) is less than 4.
For the molecule `Clc1cc(Cl)cc(CNCc2ccc3[nH]ncc3c2)c1`, the PXC50 (BOTTOM 1.106249154, HILLSLOPE 1.041028332, MAX_EFFECT 65.20076482, TOP 65.36183651) is 3.99.
For the setting “MAX_EFFECT 0.580270793”, `Cc1noc(CCNc2nc(NCCO)c3cnn(C)c3n2)n1` showed a PXC50 of less than 4.
Take `Cn1ncc2c(NC3CC3)nc(Nc3ccc(F)c(F)c3)nc21`: the PXC50 (MAX_EFFECT 47.9245283) was less than 4.
As to `COc1cc(Nc2ncccc2S(N)(=O)=O)cc(C(F)(F)F)c1`, the PXC50 (MAX_EFFECT 0.199600798) was less than 4.
With `C[C@H](CO)Nc1ccnc(Nc2cccc(F)c2)n1`, under “MAX_EFFECT 26.58959538”, the PXC50 was less than 4.
With `COc1cc(NC(=O)c2cccc3cccnc23)c(OC)cc1Cl`, the PXC50 (MAX_EFFECT 3.703703704) was less than 4.
Where the note is “MAX_EFFECT 9.248554913”, `CN(CCO)c1nc(NCCO)c2cnn(C)c2n1` registered a PXC50 of less than 4.
`Cn1ncc2c(NCCO)nc(N3CCOCC3)nc21`: the PXC50 (MAX_EFFECT 5.69259962) is less than 4.
`COC(=O)c1ccc(OC)c(NC(=O)N2CCOc3ccccc32)c1`: the PXC50 (MAX_EFFECT 3.018867925) was less than 4.
For the setting “BOTTOM -3.630779809, HILLSLOPE 0.738811655, MAX_EFFECT 60.88631985, TOP 100.0”, `OCCNc1ccnc(Nc2cccc(C(F)(F)F)c2)n1` showed a PXC50 of 4.28.
Take `c1ccc(-c2nc(-n3cnnc3)c3ccccc3n2)cc1`: the PXC50 (MAX_EFFECT 0.740740741) was less than 4.
Molecule `COc1ccccc1NC(=O)Nc1cccc(O)c1` showed a PXC50 (MAX_EFFECT 2.803738318) of less than 4.
As to `Cn1ncc2c(NCCO)nc(NCCCO)nc21`, for the setting “MAX_EFFECT 7.543520309”, the PXC50 was less than 4.
Molecule `COC(=O)c1ccc(OC)c(NC(=O)Nc2ccccc2OC)c1` had a PXC50 (MAX_EFFECT 5.794392523) of less than 4.
Regarding `C[C@H](CO)Nc1ccnc(Nc2ccc(F)c(F)c2)n1`, the PXC50 (BOTTOM -1.459719323, HILLSLOPE 0.865053746, MAX_EFFECT 69.36416185, TOP 100.0) was determined as 4.44.
On to `CN(c1nc(NCCO)c2cnn(C)c2n1)C1CCS(=O)(=O)C1` (stereo unspecified), for which the PXC50 (MAX_EFFECT 9.248554913) is less than 4.
Molecule `COc1ccccc1NC(=O)Nc1cnccc1OC` registered a PXC50 (MAX_EFFECT 4.905660377) of less than 4.
Consider `Oc1ccccc1-c1nc(Nc2ccccc2Cl)c2ccccc2n1`, for which the PXC50 (MAX_EFFECT 30.74074074) was less than 4.
Under “MAX_EFFECT 9.751434034”, `Clc1cc(Cl)cc(NCCc2ccccc2)c1` gave a PXC50 of less than 2.7.
On to `Clc1cc(Cl)cc(NCc2ccncc2)c1`, for which, under “BOTTOM -1.202484297, HILLSLOPE 0.574759938, MAX_EFFECT 66.34799235, TOP 100.0”, the PXC50 is 3.3.
The molecule `Cn1ncc2c(NCCO)nc(NCCS(=O)(=O)N3CCOCC3)nc21` returned a PXC50 (MAX_EFFECT 23.12138728) of less than 4.
`COc1ccccc1NC(=O)Nc1cc(C(N)=O)ccc1OC` displayed a PXC50 (MAX_EFFECT 5.420560748) of less than 4.
Molecule `C[C@H](CO)Nc1nccc(Cl)n1` gave a PXC50 (MAX_EFFECT 4.672897196) of less than 4.
Regarding `Cc1nc2c(-c3nc(-c4ccccc4N)n[nH]3)cccn2c1C`, the PXC50 is, setting by setting: (MAX_EFFECT 15.34883721) less than 4; (MAX_EFFECT 20.27972028) less than 4.

Source of the values: ChEMBL document CHEMBL3988442, “University of Dundee, Small-Polar-MMV Screening Library” (2021).
